The structures appear in SMILES notation. Compounds without any hit were thinned out: in the full panel of roughly 83,000, 20% have a hit.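 Growth was measured after 48 h exposure to one concentration of compound in 96-well plates. Values under 10 count as active.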 Values without a mark were called inactive. The source made the active and inactive calls.

The record followed here is PubChem BioAssay (NCI).

Some test systems named below: DU-145 prostate; K-562 leukemia; MALME-3M melanoma; MDA-MB-231 breast; RXF 393 renal; SF-268 CNS; SF-295 CNS; SF-539 CNS; UACC-257 melanoma; M14 melanoma.
Holding throughout (test): NCI-60 one-dose screen, 48 h (100 = growth as untreated, 0 = no growth, -100 = all killed)
Common to all, as to conditions: 10 µM unless noted

In the case of `CCN(CC)c1ccc(/C=C/c2cc(C)c3ccccc3n2)cc1`, the growth in the experiment on DU-145 prostate was 94.2%; with K-562 leukemia, 25.3%; with MALME-3M melanoma, 59.4%; in the experiment with MDA-MB-231 breast, 42.4%; with RXF 393 renal, 13.2%; in the experiment with SF-268 CNS, 82.5%. The growth in the experiment with SF-295 CNS is 41.5%; in the experiment on SF-539 CNS, 48.4%; in the experiment on UACC-257 melanoma it was 60.5%; with M14 melanoma, 38.2%.
With `COc1ccc2c(c1)c(-c1nc(-c3cn(C)c4ncccc34)cs1)cn2CCCN1CCCCC1`, the growth with DU-145 prostate is 42.9%; in the experiment on K-562 leukemia, -48.4% (active); with MALME-3M melanoma, 81.1%; with MDA-MB-231 breast, 44.2%; in the experiment with RXF 393 renal, 65%; with SF-268 CNS, 76.6%. The growth is 91.6% with SF-295 CNS, 43.9% in the experiment on SF-539 CNS, 96% with UACC-257 melanoma and -85.2% (active) with M14 melanoma.
As for `CCc1nnc(NC(=O)c2ccoc2COc2ccccc2)s1`, the growth is 75.4% with DU-145 prostate; 12.3% in the experiment on K-562 leukemia; 47.5% with MALME-3M melanoma; 55.9% in the experiment on MDA-MB-231 breast; 54.2% with RXF 393 renal; 66.7% in the experiment on SF-268 CNS. For the same molecule, the growth in the experiment with SF-295 CNS is 36.1%; in the experiment with SF-539 CNS it was 43.5%; in the experiment on UACC-257 melanoma, 76.9%; in the experiment on M14 melanoma, 11.7%.
On to `Oc1cccc2ccc(N/N=C/c3cc(CN4CCCCC4)c(O)c4ncccc34)nc12`, for which the growth with DU-145 prostate was 24.1%; with K-562 leukemia, 13.1%; in the experiment on MALME-3M melanoma, 19.1%; in the experiment with MDA-MB-231 breast, -4.71% (active); in the experiment with RXF 393 renal, 9.94% (active); with SF-268 CNS, 12.6%. The growth in the experiment on SF-295 CNS is -5.38% (active); with SF-539 CNS, 4.73% (active); in the experiment with UACC-257 melanoma, 13.4%; with M14 melanoma it was -24.8% (active).
Take `COc1ccc(OC)c(-c2c(C#N)c(-c3ccco3)nc3c2c(-c2ccccc2)nn3-c2ccccc2)c1`: the growth in the experiment on DU-145 prostate is 102%; in the experiment on K-562 leukemia, 105%; with MALME-3M melanoma it was 112%; in the experiment with MDA-MB-231 breast, 90%; with RXF 393 renal it was 99.8%; in the experiment with SF-268 CNS, 96.2%. Further, the growth in the experiment on SF-295 CNS is 98.9%; in the experiment with SF-539 CNS, 92.6%; with UACC-257 melanoma, 99.7%; with M14 melanoma, 108%.
In the case of `COc1cc(-c2cc3ncccc3c3nc(N)c4cccnc4c23)cc(OC)c1OC`, the growth in the experiment with DU-145 prostate was 2.16% (active); with K-562 leukemia it was 16.3%; with MALME-3M melanoma, 50.9%; in the experiment on MDA-MB-231 breast, 36.5%; with RXF 393 renal, 10.9%; with SF-268 CNS it was 29.6%. The growth with SF-295 CNS is 12.4%; with SF-539 CNS it was -1.92% (active); in the experiment with UACC-257 melanoma, 44.3%; in the experiment with M14 melanoma it was 4.68% (active).
For the molecule `Clc1ccc2c(NCCNc3nc(-c4ccccc4)cc(-c4ccccc4)n3)ccnc2c1`, the growth is -34.1% (active) in the experiment on DU-145 prostate; -46.6% (active) in the experiment on K-562 leukemia; -89.3% (active) with MALME-3M melanoma; -80.9% (active) in the experiment with MDA-MB-231 breast; -88.2% (active) in the experiment with RXF 393 renal; -59.7% (active) in the experiment on SF-268 CNS. Further, the growth is -75.8% (active) with SF-295 CNS, -81.1% (active) with SF-539 CNS, 77.8% with UACC-257 melanoma and -75.4% (active) with M14 melanoma.
Consider `O=C1C(=O)c2ccccc2C(O)=C1CCCc1ccc(C2CCCCC2)cc1`, for which the growth was 39.2% in the experiment with DU-145 prostate; 32.8% in the experiment with K-562 leukemia; 87.9% with MALME-3M melanoma; 52.1% in the experiment on MDA-MB-231 breast; 67.2% in the experiment with RXF 393 renal; 38.1% in the experiment on SF-268 CNS. For the same molecule, the growth in the experiment with SF-295 CNS was 39.7%; with SF-539 CNS, 29.2%; in the experiment with UACC-257 melanoma, 34.9%; with M14 melanoma it was 56.3%.
With `Cc1ccc(-c2nc([P+](c3ccccc3)(c3ccccc3)c3ccccc3)c(N3C[C@H]4C[C@H](C3)c3cccc(=O)n3C4)o2)cc1`, the growth with DU-145 prostate is 98.3%; in the experiment on K-562 leukemia it was 47.3%; with MALME-3M melanoma, 74.5%; in the experiment on MDA-MB-231 breast it was 90.9%; with RXF 393 renal it was 79.8%; in the experiment with SF-268 CNS, 91.1%. Moreover, the growth was 96.1% with SF-295 CNS, 99.7% in the experiment on SF-539 CNS, 37.5% in the experiment on UACC-257 melanoma and 82.3% in the experiment on M14 melanoma.
Turning to `COc1ccc2c(c1)c1nc3cc(C)c(C)cc3nc1n2CCN(C)C`, the growth is 11.9% with DU-145 prostate; -2.38% (active) in the experiment with K-562 leukemia; -30.8% (active) in the experiment on MALME-3M melanoma; -2.89% (active) in the experiment with MDA-MB-231 breast; 13.2% with RXF 393 renal; 31.3% with SF-268 CNS. Also, the growth with SF-295 CNS is 4.6% (active); with SF-539 CNS it was -13.2% (active); in the experiment on UACC-257 melanoma, 8.99% (active); with M14 melanoma it was 4.45% (active).
Regarding `COc1cc2nc(Cl)nc(Nc3cccc(C(=O)/C=C/c4ccc(Cl)cc4)c3)c2cc1OC`, the growth in the experiment on DU-145 prostate is 88.2%; with K-562 leukemia it was 11.3%; in the experiment with MALME-3M melanoma, 88.2%; with MDA-MB-231 breast, 73.7%; with RXF 393 renal, 62.7%; in the experiment on SF-268 CNS it was 85.7%. For the same molecule, the growth with SF-295 CNS is 80.6%; in the experiment on SF-539 CNS it was 50%; in the experiment on UACC-257 melanoma it was 94%; with M14 melanoma it was 70.2%.
As to `COc1cc2nc(Cl)nc(Nc3cccc(C(=O)/C=C/c4ccc(Br)cc4)c3)c2cc1OC`, the growth in the experiment on DU-145 prostate is 97.6%; in the experiment with K-562 leukemia, 35.9%; in the experiment on MALME-3M melanoma, 105%; in the experiment with MDA-MB-231 breast it was 78%; with RXF 393 renal, 85.1%; with SF-268 CNS, 94.5%. Further, the growth in the experiment on SF-295 CNS is 86.1%; in the experiment on SF-539 CNS, 82.2%; in the experiment with UACC-257 melanoma, 107%; with M14 melanoma it was 89.8%.
As for `CCCCCCCN(CCCCCCC)C(=N)c1ccnc2ccccc12`, the growth is 1.08% (active) in the experiment with DU-145 prostate; -14.9% (active) in the experiment on K-562 leukemia; -76.2% (active) with MALME-3M melanoma; -71.3% (active) in the experiment on MDA-MB-231 breast; -76% (active) with RXF 393 renal; 33% in the experiment on SF-268 CNS. Further, the growth in the experiment on SF-295 CNS is -78.3% (active); in the experiment with SF-539 CNS, -82% (active); with UACC-257 melanoma it was -69.4% (active); with M14 melanoma, -64% (active).
